For 28 molecules, Inhibition results are on record in ChEMBL document CHEMBL1157539, “Thousands of chemical starting points for antimalarial lead identification” (Nature, 2010).

Holding throughout (format): functional
Assay [1] deals with Plasmodium falciparum. In words: GSK_TCMDC: Inhibition of Plasmodium falciparum 3D7 in whole red blood cells, using parasite LDH activity as an index of growth. Test compounds present at 2uM.
For assay [2], the system named is Plasmodium falciparum. In words: GSK_TCMDC: Inhibition of Plasmodium falciparum Dd2 in whole red blood cells, using parasite LDH activity as an index of growth. Test compounds present at 2uM.
The subject of the next assay is HepG2. In words: GSK_TCMDC: Percent inhibition of human HepG2 cell line. Test compounds present at 10uM.

`Cc1ccccc1C1CCN(C2CCC(NC(=O)c3cc(-c4ccc(Cl)cc4)cs3)CC2)CC1` (centres undefined): the Inhibition in the assay with Plasmodium falciparum [1] came out at 100%; in the assay on Plasmodium falciparum [2], 100%; with HepG2, 99%.
Regarding `O=C(Nc1ccc(Cl)cc1)Nc1cccc(-c2cccc(-c3nc4cc(C(F)(F)F)ccc4[nH]3)c2)c1`, the Inhibition stood at 99% in the assay on Plasmodium falciparum [1], 97% with Plasmodium falciparum [2] and 87% in the assay on HepG2.
`Cl.Clc1cnc2ccc3c(c2c1CCN1CCC(NCc2cc4c(cn2)OCCO4)CC1)OCCO3`: the Inhibition is 92% in the assay on Plasmodium falciparum [1], 18% in the assay on Plasmodium falciparum [2] and 3% in the assay with HepG2.
On to `CS(=O)(=O)c1ccc(CCNCc2ccc(-c3ccc(CN(C(=O)C4CC(=O)c5ccccc54)C4Cc5ccccc5C4)cc3)nc2)cc1.O=C(O)C(F)(F)F` (centres undefined), for which the Inhibition turned out to be 90% with Plasmodium falciparum [1], 21% in the assay on Plasmodium falciparum [2] and 5% with HepG2.
`CC(C)(C)c1cc(C(=O)N2CCN(c3ncnc4ccsc34)CC2)n(Cc2ccccc2)n1`: the Inhibition with Plasmodium falciparum [1] stood at 95%; with Plasmodium falciparum [2] it was 83%; with HepG2, 2%.
On to `CNC(=O)CSc1nnc(-c2ccc(C)cc2)c(-c2ccc(C)cc2)n1`, for which the Inhibition in the assay on Plasmodium falciparum [1] is on record as 94%; in the assay on Plasmodium falciparum [2], 49%; with HepG2, 2%.
The like results for `Nc1nc(N)c2c(ccc3c2ccn3Cc2cccc3ccccc23)n1` were, in that order, 99%, 95% and 65%.
For the molecule `Cc1cc(OCC2CCN(c3ncc(C(=O)Nc4ccccc4)cc3Cl)CC2)ccc1F`, the results for the Inhibition with Plasmodium falciparum [1], in the assay with Plasmodium falciparum [2] and in the assay on HepG2 were 91%, 87% and 27%, respectively.
The like results for `CC(C)(C)c1cc(C(=O)N2CCN(c3ncccc3C(F)(F)F)CC2)n(Cc2ccccc2)n1` were, in that order, 100%, 99% and 0%.
As for `Cc1cc(NCC2CCN(CC3CCCCC3)C2)nc(Nc2ccc(Cl)cc2)n1` (centres undefined), the Inhibition with Plasmodium falciparum [1] is 100%; with Plasmodium falciparum [2] it was 74%; in the assay with HepG2, 2%.
Take `CCOc1c(CNCCCNc2nc3ccccc3[nH]2)cc(I)cc1OC.Cl`: the results for the Inhibition with Plasmodium falciparum [1], with Plasmodium falciparum [2] and with HepG2 were 100%, 4% and 42%, respectively.
Taken in the same sequence, the figures for `O=C(O)C(F)(F)F.O=C1CCCN1CCCNCc1cccc(-c2cccc(-c3nc4cc(C(F)(F)F)ccc4[nH]3)c2)c1` were 100%, 90% and 28%.
`Cc1nc(-c2ccc(-c3ccc(C(=O)Nc4ccc(Cl)c(N5CCN(C)CC5)c4)cc3)c(C)c2)no1`: the Inhibition with Plasmodium falciparum [1] was 100%; with Plasmodium falciparum [2], 47%; in the assay on HepG2, 23%.
The like results for `Fc1ccc(Nc2ccnc3cc(-c4ccc(CNCCN5CCOCC5)o4)ccc23)c(Cl)c1` were, in that order, 100%, 99% and 34%.
For `O=C(O)C(F)(F)F.O=C1CCCN1CCCNCc1ccc(-c2cccc(-c3nc4ccccc4[nH]3)c2)cc1`, the Inhibition in the assay on Plasmodium falciparum [1] worked out at 96%; with Plasmodium falciparum [2], 0%; in the assay on HepG2, 19%.
For `COc1ccc(Cn2c(Nc3cccc(C(F)(F)F)c3)nc3ccc(C(=O)NCCN4CCCC4)cc32)cc1Cl`, the Inhibition was found to be 100% with Plasmodium falciparum [1], 6% with Plasmodium falciparum [2] and 14% in the assay on HepG2.
Regarding `COc1ccccc1-c1csc(C(=O)NC2CCCCN(Cc3ccc(C(C)(C)C)cc3)C2)c1.O=C(O)C(F)(F)F` (centres undefined), the Inhibition in the assay with Plasmodium falciparum [1] turned out to be 99%; with Plasmodium falciparum [2], 8%; with HepG2, 13%.
Taken in the same sequence, the figures for `COc1ccc(CNCc2cccc(-c3ccc(-c4nc5ccccc5[nH]4)s3)c2)cc1.O=C(O)C(F)(F)F` were 90%, 52% and 14%.
`Cl.N=C(N)Nc1ccc(CCc2ccc(NC(=N)N)cc2)cc1`: the Inhibition was 96% with Plasmodium falciparum [1], 95% in the assay with Plasmodium falciparum [2] and 57% in the assay on HepG2.
As for `c1ccc(CN2CCC(NCc3ccc(-c4cncc5ccccc45)cc3)CC2)cc1`, the values for the Inhibition in the assay with Plasmodium falciparum [1], in the assay with Plasmodium falciparum [2] and with HepG2 were 98%, 19% and 21%, respectively.
`Cc1cccc2nc(-c3ccc(-c4ccc(NC(=O)Nc5ccc(Cl)cc5)cc4)cc3)[nH]c12`: the Inhibition in the assay on Plasmodium falciparum [1] was determined as 100%; in the assay on Plasmodium falciparum [2], 100%; with HepG2 it was 52%.
In the case of `Cc1cccn2c(=O)c3cc(C(=O)NCc4cccnc4)c(=N)n(CCc4ccccc4)c3nc12`, the Inhibition is reported as 99% in the assay on Plasmodium falciparum [1], 38% in the assay with Plasmodium falciparum [2] and 0% in the assay on HepG2.
For `Cc1cc(-c2nc3cncc(-c4cccc(CN5CCCC5Cc5cccnc5)c4)c3n2C)nn1C.O=C(O)C(F)(F)F` (centres undefined), the values for the Inhibition with Plasmodium falciparum [1], in the assay on Plasmodium falciparum [2] and in the assay on HepG2 were 83%, 73% and 0%, respectively.
With `COc1ccc2c(c1)Sc1ccccc1C(N1CCN(CCO)CC1)C2.Cl` (centres undefined), the Inhibition with Plasmodium falciparum [1] worked out at 95%; in the assay with Plasmodium falciparum [2], 4%; in the assay with HepG2, 11%.
Taken in the same sequence, the figures for `COc1ccc2nccc([C@@H](O)CN3CCC(NC(=O)c4ccc(Oc5ccccc5)cc4)CC3)c2c1` were 82%, 13% and 39%.
As for `O=C(c1cccc(-c2cccc(-c3nc4cc(F)ccc4[nH]3)c2)c1)N1CCCCC1CN1CCC(O)C1` (centres undefined), the Inhibition turned out to be 90% with Plasmodium falciparum [1], 100% in the assay on Plasmodium falciparum [2] and 36% in the assay on HepG2.
Taken in the same sequence, the figures for `O=C(NC1CC1)c1cnc(N2CCC(c3ccccc3)CC2)c(Cl)c1.O=C(O)C(F)(F)F` were 94%, 95% and 6%.
Taken in the same sequence, the figures for `Cl.Nc1ccnc2ccc(OCCCCCCc3ccccc3)cc12` were 100%, 99% and 96%.
